EBNA-1 inhibitor – blocks EBNA-1 binding to DNA | hit rate 0.34% among 300,000 | inhibition, % at 14.8 µM | EBNA-1 DNA binding, fluorescence polarization | AID 1950; in the data active = inhibition above about 28%
LYPLA2 inh – counter-screen for PME1 inhibitors: inhibitors of human LYPLA2; O95372; recombinant LYPLA2, FP-Rh probe fluorescence polarization; inhibition, % at 5.9 µM; hit rate 0.38% among 320,000; AID 2177;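 active = inhibition above the screen-wide mean plus 3 SD, limit set per campaign, cut at about 26% in these data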
LYPLA1 inh – blocks human lysophospholipase 1, a PME1 counter-screen. O75608. recombinant LYPLA1, FP-Rh probe fluorescence polarization. inhibition, % at 5.9 µM. hit rate 0.16% among 320,000. AID 2174;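 active = inhibition above the mean of all tested compounds plus 3 SD, set per campaign, cut at about 14% in these data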;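 also: inhibitors block serine hydrolase probe labeling of LYPLA1 so polarization falls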
PREPL inhibitor – inhibits the human prolyl oligopeptidase-like enzyme. inhibition, % at 5.96 µM. hit rate 0.68% among 320,000. recombinant PREPL, fluorescence polarization activity-based probe; in the data active = inhibition above about 43%
Target sequence (Q4J6C6 whole entry, looked up): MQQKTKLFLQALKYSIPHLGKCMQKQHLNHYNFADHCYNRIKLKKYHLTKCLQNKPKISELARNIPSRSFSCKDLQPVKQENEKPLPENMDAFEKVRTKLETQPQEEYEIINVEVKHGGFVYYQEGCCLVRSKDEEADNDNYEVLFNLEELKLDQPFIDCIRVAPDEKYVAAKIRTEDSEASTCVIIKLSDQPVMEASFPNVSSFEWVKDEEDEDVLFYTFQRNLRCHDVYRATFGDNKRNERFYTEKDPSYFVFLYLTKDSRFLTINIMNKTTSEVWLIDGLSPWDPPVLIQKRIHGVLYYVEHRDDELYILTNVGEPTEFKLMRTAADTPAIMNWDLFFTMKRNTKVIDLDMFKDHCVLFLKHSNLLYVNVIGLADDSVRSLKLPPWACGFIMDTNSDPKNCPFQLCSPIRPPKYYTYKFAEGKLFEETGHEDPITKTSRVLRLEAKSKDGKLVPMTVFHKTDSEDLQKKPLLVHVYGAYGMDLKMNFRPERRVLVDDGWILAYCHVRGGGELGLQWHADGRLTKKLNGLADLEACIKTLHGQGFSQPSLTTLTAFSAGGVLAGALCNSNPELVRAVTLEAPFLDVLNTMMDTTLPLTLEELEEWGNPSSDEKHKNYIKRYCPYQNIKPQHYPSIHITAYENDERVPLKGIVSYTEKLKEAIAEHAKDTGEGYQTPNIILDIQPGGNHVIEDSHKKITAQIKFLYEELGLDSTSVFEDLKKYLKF
ZTA counter – blocks Epstein-Barr virus ZTA, an EBNA-1 counter-screen | AID 2234 | P03206 | inhibition, % at 11 µM | hit rate 0.15% among 320,000 | ZTA-DNA binding, fluorescence polarization; in the data active = inhibition above about 33%
EBNA-1 inh conf – EBNA-1 (EBV) inhibition, confirmation. shares compounds with EBNA-1 inhibitor. Recombinant EBNA-1 DBD, Cy5-DNA fluorescence polarization. inhibition, % at 14.8 µM. hit rate 35% among 830. AID 2292;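 active = mean inhibition across replicates above a set limit taken from the earlier primary screen, cut at about 28% in these data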
ZTA DNA inh trip – counter-screen for EBNA-1 inhibitors: Epstein-Barr virus ZTA inhibitors, triplicate. inhibition, % at 11.1 µM. Zta-ZRE DNA binding, Cy5 fluorescence polarization. shares compounds with EBNA-1 inhibitor. 830 tested, under 10 active;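 active = mean inhibition over triplicates above a set limit taken from the primary EBNA-1 screen, cut at about 37% in these data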;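 also: purified full length Zta protein with Cy5 labeled ZRE DNA probe; inhibitors lower polarization by freeing the labeled DNA probe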
Numbers stand for hits; n = inactive; x = no result shown. Only some compounds are listed: those with a hit (about 1.3% of all), similar ones and a draw of the others.

SMILES	EBNA-1 inhibitor	LYPLA2 inh	LYPLA1 inh	PREPL inhibitor	ZTA counter	EBNA-1 inh conf	ZTA DNA inh trip
COc1cc(NC(=O)COC(=O)/C=C/c2ccc(Cl)cc2Cl)cc(OC)c1	53.4	n	n	n	n	59.2	n
CCOc1ccc(C2CC(c3ccccc3C)n3nc(N)nc3N2)cc1 (stereo not drawn)	n	n	n	n	n	x	x
O=S1(=O)N=C(N(CCO)/N=C/c2ccc(Br)cc2)c2ccccc21	31.6	n	n	n	n	n	n
CSc1cccc(NC(=O)NCc2cccc(CNC(=O)Nc3cccc(SC)c3)c2)c1	34.2	n	n	n	n	40.5	n
CS(=O)(=O)C1=NN2C(=N)/C(=C\c3ccc(OC(=O)c4ccco4)cc3)C(=O)N=C2S1	n	n	n	n	n	x	x
CCC(CO)Oc1cc(NCc2ccncc2)c2ncn(C(C)C)c2c1 (stereo not drawn)	x	x	x	n	x	x	x
Cc1ccc2c(c1)N1C(=O)c3ccccc3C1C1=C(CC(C)(C)CC1=O)N2 (stereo not drawn)	92.8	n	n	n	n	n	n
COc1cc(C(=O)NC2CC(C)(C)Cc3c2cnn3-c2ccccc2)cc(OC)c1OC (stereo not drawn)	32.0	n	n	n	n	33.6	n
CCOC(=O)c1cc2cc(CC(=O)c3ccc(OCC)cc3O)ccc2o1	27.8	n	n	n	n	29.6	n
Cc1ccc2nc(-c3cccc(NC(=O)c4ccc5c(c4)OCCO5)c3)oc2c1	35.1	n	n	n	n	n	n
Cc1ccccc1OCCn1cc(/C=C(\C#N)C(=O)NCc2ccco2)c2ccccc21	33.7	n	n	n	n	51.4	n
Cc1cc(N2CCOCC2)nc2ccc(NC(=O)CCC(=O)N3CCN(c4ccccc4F)CC3)cc12	n	n	n	n	n	x	x
COc1ccc(/C=C2\SC(=O)N(CC(=O)NCCCn3ccnc3)C2=O)cc1	n	n	n	n	n	x	x
CCCOc1cccc(-c2nnc(N)s2)c1	33.3	n	n	n	n	n	n
O=[N+]([O-])c1ccc(Sc2cccc3cccnc23)c([N+](=O)[O-])c1	n	n	n	n	n	x	x
CC(=O)Nc1cccc(Oc2ncccc2[N+](=O)[O-])c1	n	n	n	n	n	x	x
COC(=O)c1ccc2nc(NC(=O)CCS(=O)(=O)c3ccccc3)sc2c1	44.4	n	n	n	n	51.7	n
Cc1ccc(C(=O)NC(=S)Nc2ccc3[nH]c(=O)[nH]c3c2)cc1	43.5	n	n	n	n	33.9	n
O=C(O)CCNS(=O)(=O)c1cccc2nsnc12	n	n	n	n	n	x	x
COc1ccc(/C(C)=N\Nc2nc(-c3ccccc3)cc(=O)[nH]2)cc1	41.7	n	n	n	n	n	n
CC12CCC(=O)N1C(C(=O)N1CCN(c3ccccc3)CC1)CS2 (stereo not drawn)	n	n	n	n	n	x	x
COc1ccc(NC(=O)CCC(=O)c2cccs2)cc1S(=O)(=O)Nc1ccc(Cl)cc1	33.8	n	n	n	n	n	n
CCc1ccc(NC(=O)CCCNC(=O)Cn2cnc3sc(C)c(C)c3c2=O)cc1	61.8	n	n	n	n	30.6	n
CCOc1ccc(N(CC(=O)N/N=C(\C)c2cccc(NC(C)=O)c2)S(=O)(=O)c2ccccc2)cc1	52.7	n	n	n	n	n	n
O=C(Cn1nc(C(=O)O)c2ccccc2c1=O)Nc1nc(-c2ccccc2)cs1	31.5	n	n	n	n	30.2	n
SMILES	EBNA-1 inhibitor	LYPLA2 inh	LYPLA1 inh	PREPL inhibitor	ZTA counter	EBNA-1 inh conf	ZTA DNA inh trip
COC(=O)c1ccc(Nc2cc(C)nc(-c3ccccc3O)n2)cc1	29.4	n	n	n	n	n	n
CC(=O)Nc1ccc(S(=O)(=O)NCCc2cc3ccc(C)c(C)c3[nH]c2=O)cc1	n	n	n	n	n	x	x
N#C/C(=C\c1cn(CCOc2ccccc2)c2ccccc12)C(=O)NCc1ccco1	n	n	n	n	n	x	x
O=C(Nc1ccc2oc(-c3ccc4ccccc4c3)nc2c1)c1ccc2c(c1)OCCO2	30.7	n	n	n	n	n	n
COc1ccc(N(CC(=O)N/N=C(\C)c2ccccc2)S(=O)(=O)c2ccccc2)cc1	n	n	n	n	n	x	x
NC(=O)Nc1ccc(C(=O)OCC(=O)Nc2cccc(S(=O)(=O)NC3=NCCCCC3)c2)cc1	n	n	n	n	n	x	x
Cc1cccc(NC(=O)NNC(=O)COc2ccc(Cl)cc2)c1	n	n	n	n	n	x	x
CC(=O)Nc1ccc(C(=O)OCC(=O)c2ccc(S(=O)(=O)N3CCCCC3)cc2)cc1	n	n	n	n	n	x	x
CCCCCC1CC(CC(=O)NC(=S)Nc2ccc([N+](=O)[O-])cc2)C(=O)O1 (stereo not drawn)	n	n	n	n	n	x	x
COc1cc(NC(=O)CSc2nc3ccccc3c(=O)n2C)ccc1NC(=O)c1ccco1	40.5	n	n	n	n	27.9	n
N#CCCN(C(=O)COC(=O)C1CCN(S(=O)(=O)c2ccc3c(c2)OCCO3)CC1)c1ccccc1	n	n	n	n	n	x	x
N#C/C(=C\c1cn(CCOc2ccccc2F)c2ccccc12)C(=O)NCc1cccs1	124.1	n	n	n	n	n	n
CC1CCN(S(=O)(=O)c2ccc(NC(=O)c3ccncc3)cc2)CC1	n	n	n	n	n	x	x
C#CCOCCOCCOCCNc1nc(N2CCN(C(=O)C([C@@H](C)CC)n3cc(C(N)COC(=O)C(F)(F)F)nn3)CC2)nc(N2CCN(C(=O)C([C@@H](C)CC)n3cc(C(N)CC(C)C)nn3)CC2)n1 (stereo partly drawn)	n	n	n	n	n	x	x
COc1ccc(C(=O)Nc2ccc(C3(C#N)CCCC3)cc2)cc1	55.8	n	n	n	n	n	n
O=C(CCn1cnc2ccccc2c1=O)Nc1nc(-c2ccc(Br)cc2)cs1	32.3	n	n	n	n	44.4	n
COC(=O)C(NS(=O)(=O)c1ccc(N2CCCC2=O)cc1)c1ccccc1 (stereo not drawn)	n	n	n	n	n	x	x
CCOC(=O)C1(CCCc2ccccc2)CCN(S(C)(=O)=O)CC1	n	n	n	n	n	x	x
N#Cc1c2ncn(CC(=O)c3ccc(Br)cc3)c(=O)c2c2n1CCC2	28.8	n	n	n	n	136.1	n
Cn1c(=O)c2sccc2n2c(CCCC(=O)NCCc3ccccc3)nnc12	n	n	n	n	n	x	x
O=C(CSc1nnc(-c2ccc(Br)cc2)o1)Nc1cccc2ccccc12	40.2	n	n	n	n	51.5	n
CCCCc1cc(=O)oc2c3c(cc(OCC(=O)N4CCC[C@H]4C(=O)O)c12)OC(C)(C)CC3	n	n	n	n	n	x	x
Cc1ccc(NS(=O)(=O)c2cccc(C(=O)N3CCN(C(=O)c4ccco4)CC3)c2)cc1	x	n	n	n	n	x	x
CC(C)c1ccc(S(=O)(=O)Nc2ccc(N3CCOCC3)cc2)cc1	n	n	n	n	n	x	x
